Screen size: about 1,200 compounds; about 360 (30%) were called active. How the calls were made is not given here. The list is a sample of the results. Entries with a potency or affinity are not part of this list.
test: bacterial growth inhibition, dose response, counter-screen, BacTiter-Glo luminescence, cherry-picked samples (AID 504843); settings: BacTiter-Glo ATP luminescence; series mostly up to 15 µM; activity change, negative = inhibition: at the top concentration;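 further: growth measured after 8 h incubation at 30 °C; 0% = median of sample compound wells and -100% = antibiotic control wells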

| SMILES | activity change, negative = inhibition |
| --- | --- |
| O=C(CC1SCCNC1=O)Nc1cccc(Cl)c1 (centres undefined) | 7.99% (inactive) |
| COC(=O)CN1C(=O)N/C(=C/c2ccccc2OC)C1=O | -2.13% (inactive) |
| Nc1nnc(-c2ccc(F)cc2)s1 | -6.94% (inactive) |
| CC(C)c1nnc(NC(=O)CCS(=O)(=O)Cc2ccccc2)s1 | -6.44% (inactive) |
| O=C(CSc1nnc(-c2ccncc2)s1)Nc1ccc(Cl)c(C(=O)O)c1 | 19.2% (inactive) |
| O=C(COc1ccc2c3c(c(=O)oc2c1)CCCC3)NCc1ccncc1 | -29.5% (inactive) |
| O=C(O)CCC(=O)Nc1sc2c(c1C(=O)Nc1cccc3ccccc13)CCCCC2 | 0.5% (inactive) |
| Cc1onc(C(=O)NCc2ccc(F)cc2)c1[N+](=O)[O-] | 2.68% (inactive) |
| O=C(NCc1ccc(Cl)cc1)c1cccc(NC2=NC3CS(=O)(=O)CC3S2)c1 (centres undefined) | 8.12% (inactive) |
| O=C(COc1ccc2c3c(c(=O)oc2c1)CCCC3)NCC(O)c1ccccc1 (centres undefined) | -8.59% (inactive) |
| COc1ccc2c3c(c(=O)oc2c1OCC(N)=O)CCCC3 | -17.5% (inactive) |
| Cc1ccc2c(CC(=O)Nc3ccc(N4CCN(C)CC4)cc3C)coc2c1 | 20.9% (inactive) |
| CCOCCCNC(=S)NCCNc1nc2ccc(C)cc2cc1C#N | 5.71% (inactive) |
| COc1cc(C(=O)NC(c2ccccc2)c2ccccc2)cc(OC)c1C | -4.22% (inactive) |
| O=C(Cn1c(=O)n(-c2ccc(F)cc2)c(=O)c2sccc21)NC1CCCCC1 | -1.56% (inactive) |
| O=C(NNc1ncnc2c1cnn2-c1ccccc1)c1cccs1 | -12.2% (inactive) |
| CC(C)S(=O)(=O)C1=NSC2=NC(=O)/C(=C\c3ccc(-c4cccc(C(=O)O)c4)o3)C(=N)N21 | 6.02% (inactive) |
| CCc1nc2cc3sc(CC)nc3cc2s1 | -14% (inactive) |
| O=C(CCNc1n[nH]c(=O)[nH]c1=O)N1CCCCC1 | 12.4% (inactive) |
| C(=N\n1cncn1)/c1ccc(N2CCOCC2)cc1 | -9.77% (inactive) |
| Cc1cnc(C(=O)OCC(=O)c2ccc(-c3ccccc3)cc2)cn1 | -0.804% (inactive) |
| O=C(OCC(=O)N1CCCC1=O)c1cccc(S(=O)(=O)N2CCOCC2)c1 | 1.48% (inactive) |
| CN(C(=O)COC(=O)c1cccc(S(=O)(=O)N2CCOCC2)c1)C1CCS(=O)(=O)C1 (centres undefined) | -2.99% (inactive) |
| Cc1ccc(C(=O)N/C(=C\c2cn(S(=O)(=O)N(C)C)c3ccccc23)C(=O)NCCCN2CCOCC2)cc1 | 1.64% (inactive) |
| COc1ccc(S(=O)(=O)N2CCN(CC(=O)Nc3c(C)n[nH]c3C)CC2)cc1OC | 22.9% (inactive) |
| COc1ccc(C)cc1S(=O)(=O)N(CC(=O)NC1CCCC1)c1ccc(F)cc1 | 10.7% (inactive) |
| COc1cc(CNCc2ccccn2)ccc1OCc1c(Cl)cccc1Cl | 1.71% (inactive) |
| Cc1nn(-c2ccccc2)c(Cl)c1/C=N/NC(=O)c1ccccc1NS(=O)(=O)c1cccs1 | 11.3% (inactive) |
| CCOC(=O)c1c(NC(=O)C2C3C=CC(C3)C2C(=O)O)sc2c1CCC(C)C2 (centres undefined) | -13% (inactive) |

Source: PubChem BioAssay AID504843 (Broad Institute, 2011)
